Source: PubChem BioAssay
G9a inh: qHTS Assay for Inhibitors of Histone Lysine Methyltransferase G9a; Histone-lysine N-methyltransferase EHMT2 (Homo sapiens), Q96KQ7; Potency, µM (highest dose often 102 µM), without a hit: top-dose activity, negative = inhibition, usual class: inhibitors; G9a H3K9 monomethylation, AlphaScreen, 2 h; hit rate 8.8% among 350,000; further: on the % scale 0 is the no-effect control and ±100 the full control effect; nearly all actives have a fitted effect of over 75% in size
Target sequence (Q96KQ7 913-1193 limits assumed): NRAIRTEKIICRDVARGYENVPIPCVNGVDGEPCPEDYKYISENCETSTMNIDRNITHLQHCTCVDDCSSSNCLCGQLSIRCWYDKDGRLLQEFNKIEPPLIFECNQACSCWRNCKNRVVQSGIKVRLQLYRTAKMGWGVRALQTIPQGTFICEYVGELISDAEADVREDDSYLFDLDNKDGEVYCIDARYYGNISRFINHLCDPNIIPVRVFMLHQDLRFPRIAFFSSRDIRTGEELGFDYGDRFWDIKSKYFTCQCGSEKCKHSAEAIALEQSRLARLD
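Compounds were preincubated with 20 nM G9a for 15 min, after which biotinylated H3K9 peptide (500 nM) and SAM (20 uM) started a 2 h room-temperature reaction. Monomethylated product was quantified by antibody-based AlphaScreen chemiluminescence.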
GRP78 ERSR act: qHTS for Inducers of the Endoplasmic Reticulum Stress Response (ERSR) in Human Glioma: qHTS. U87-MG GRP78 promoter luciferase reporter, 16 h. Potency, µM, for inactives: at the highest dose activation, actives largely listed as activators. hit rate 0.02% among 420,000. AID 602332, 2012; further: series mostly up to about 76 µM; % of control where 0% means no effect; nearly all actives have a fitted effect of over 35% in size
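Stably transfected U87-MG glioma cells carrying a GRP78-based luciferase sensor; 16 h compound incubation. Luminescence end-point read 10 min after Bright-Glo addition at room temperature.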
12-LOX inh: Primary qHTS assay for inhibitors of human arachidonate 12S-lipoxygenase (ALOX12): Round 2. AID 1671190, 2021. purified 12hLO, xylenol orange hydroperoxide absorbance. Potency, µM (highest dose often 108 µM), for the others: at the top dose activity change, negative = inhibition, usual class: inhibitors. hit rate 1.1% among 580,000; further: on the % scale 0 is the no-effect control and ±100 the full control effect
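Hydroperoxide product was detected by ferrous iron/xylenol orange as the 573 to 405 nm absorbance ratio. Arachidonic acid at 40 uM (final) was turned over for 30 min at room temperature by 150 nM human 12hLO, pH 7.0 Hepes buffer, after 15 min compound preincubation.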
Sfp PPTase inh: qHTS Assay for Inhibitors of Bacillus subtilis Sfp phosphopantetheinyl transferase (PPTase). 4'-phosphopantetheinyl transferase ffp (Bacillus subtilis), Q9F4F7. Biochemical Sfp PPTase activity, qHTS. Potency, µM, inactives show largest response in the series, negative = inhibition, most hits filed as inhibitors. hit rate 3.5% among 310,000;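 further: the enzyme is Sfp with the accession as filed and its product quenches rhodamine fluorescence; 0% = enzyme reaction without inhibitor and -100% = no enzyme wells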
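Compounds were incubated with enzyme (final 15 nM) for 15 min at room temperature before substrate addition started the reaction. Fluorescence at 525 nm excitation, 598 nm emission was recorded immediately and after 30 minutes.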
VDR inh: Inhibitors of the vitamin D receptor (VDR): qHTS. VDR-SRC2-3 peptide fluorescence polarization, 2 h. Vitamin D3 receptor (Homo sapiens), P11473. Potency, µM, for inactives: max response, negative = inhibition, actives largely listed as inhibitors. hit rate 0.93% among 400,000; further: on the % scale 0 is the no-effect control and ±100 the full control effect
Target sequence (P11473 whole entry, looked up): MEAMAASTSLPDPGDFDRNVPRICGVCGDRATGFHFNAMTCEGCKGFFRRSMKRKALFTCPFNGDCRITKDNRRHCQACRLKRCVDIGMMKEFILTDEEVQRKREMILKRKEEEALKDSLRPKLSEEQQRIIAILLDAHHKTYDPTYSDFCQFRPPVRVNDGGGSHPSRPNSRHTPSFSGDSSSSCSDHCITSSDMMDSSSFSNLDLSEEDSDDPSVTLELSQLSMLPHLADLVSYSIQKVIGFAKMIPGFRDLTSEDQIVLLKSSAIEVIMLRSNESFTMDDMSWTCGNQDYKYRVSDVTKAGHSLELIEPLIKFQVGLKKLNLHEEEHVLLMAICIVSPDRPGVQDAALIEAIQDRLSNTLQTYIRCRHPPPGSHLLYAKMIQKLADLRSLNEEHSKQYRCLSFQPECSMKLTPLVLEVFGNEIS
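Measured by FP: displacement of SRC2-3 coactivator peptide from VDR by library compounds, following a two-hour ambient incubation.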
* hit, by the source's call; ? = inconclusive; / = no result shown; [ ] = another dose, or the depositor's remark. Only a selection was taken, and hits are over-represented in it overall. The call rests on the fitted dose curve; in most records, active means well fitted curve in the direction sought with a large enough effect; inconclusive means small, poorly fitted or top-dose-only effect, or another doubt; inactive means no such curve, though single readings can be large; an effect the other way counts as inactive or inconclusive. Potency means the concentration at half of the fitted maximal effect.

SMILES	G9a inh	GRP78 ERSR act	12-LOX inh	Sfp PPTase inh	VDR inh
CCN1C(=NCCOC)N[C@@H](c2cccc(F)c2)C(C(=O)OC)=C1C	/	-6%	/	9%	-5%
Cc1ccc(OCC(O)CN2CCN(c3ccccn3)CC2)c(C)c1 (stereo not drawn)	50µM*	0%	?	-3%	-6%
Cc1nn(-c2nc(CC(=O)Nc3ccccc3F)cs2)c(C)c1Cc1ccccc1	/	/	-16%	/	/
COC(=O)[C@H](Cc1ccc(OC)cc1)NC(=O)[C@H]1CN(S(=O)(=O)c2ccccc2)CCN1C(=O)c1cccs1	/	/	2%	/	/
Cc1ccc(Nc2nc(NCc3ccco3)c3ccccc3n2)cc1	?	-7%	?	10µM*	0%
CCCCN(CCCC)CC(O)Cn1cc(/C=C/C(=O)c2ccccc2)c2ccccc21 (stereo not drawn)	?	-10%	45µM*	/	12%
C=CCOc1ccc(C(c2c(O)nc(SC)[nH]c2=O)c2c(O)nc(SC)[nH]c2=O)cc1	/	1%	?	/	22µM*
COc1ccc(NC(=O)C2(C)CN(C)Cc3ccc(NCc4ccccc4)nc32)cn1 (stereo not drawn)	/	/	83%[176 µM]	/	/
CC(C)(C)c1ccc(-c2nnc(SCC(=O)N3CCCC3=O)n2C2CCCC2)cc1	/	/	-27%	/	/
CN1CCN(C(=S)NC(=O)c2ccccc2Br)CC1	11%	-2%	1%	-15%	19%
CN(C)c1cncc(C(=O)O)c1	54%	-2%	1%	56µM*	4%
O=C(O)c1ccccc1Nc1ccccc1	24µM*	0%	-15%	25%	-15%
O=C(CNCC1CCCO1)N1CCCc2ccccc21 (stereo not drawn)	?	-4%	-11%	-11%	10%
Cc1ccc(CO/N=C\Cc2snc(Sc3ncc(C(F)(F)F)cc3Cl)c2C#N)cc1	11µM*	3%	?	-13%	?
O=C(Nc1ccccc1)N1CCc2scc[n+]2-c2ccccc21	-16%[59 µM]	-4%	13%	?	?
Fc1ccccc1Cn1cc(C(=S)N2CCOCC2)c2ccccc21	?	-4%	?	5%	-1%
O=Cc1ccc(-c2ccc(Br)cc2Cl)o1	/	/	40%	/	/
O=C(c1ccc2c(c1)N(Cc1ccc(Cl)cc1)C(=O)c1ccccc1S2=O)N1CCCCC1 (stereo not drawn)	3%[59 µM]	-4%	-16%	/	-16%
Cc1cc(C)nc(CCNC(=O)CC2C(=O)NCCN2Cc2ccc(F)cc2Cl)n1 (stereo not drawn)	45µM*	-2%	11%	-7%	13%
COc1ccc(/C=C/C(=O)Oc2ccc(C)c(C)c2)cc1OC	49%	-5%	-11%	8.9µM*	-10%
CN(C)CCCNC(=O)C1CCCN(c2ncnc3nc[nH]c23)C1 (stereo not drawn)	/	/	2%	/	/
O=C1N/C(=C/c2ccc(N3CCOCC3)o2)C(=O)N1c1cccc(Cl)c1	?	-14%	?	8.9µM*	?
Cc1ccc(Nc2c(-c3ccsc3)nc3c(C)cccn23)cc1	?	0%	?	/	?
COc1ccc2[nH]c(-c3cccc(F)c3)cc(=O)c2c1	?	0%	?	-1%	-11%
COc1ccc(OC)c(NC(=S)NCCC(c2ccccc2)c2ccccc2)c1	/	-5%	8.9µM*	/	-12%
SMILES	G9a inh	GRP78 ERSR act	12-LOX inh	Sfp PPTase inh	VDR inh
CCC[n+]1cn(/C(C(=S)Nc2cccc(Cl)c2C)=C(/[O-])c2ccc(OC)c(OC)c2)c2ccccc21	40µM*	-3%	-20%	3%	-18%
Cc1cccc(OCC(=O)NCCCNC(=O)c2cccnc2)c1	28%	-1%	-8%	19%	3%
NC(=O)COC(=O)c1cc(-c2ccc(F)cc2)nc2ccccc12	/	/	-24%	/	/
COc1ccc(C(=O)Nc2ccc(O)c(-c3nc4ccccc4o3)c2)c(OC)c1	/	/	1%	/	/
CCN(CC)S(=O)(=O)c1ccc2c(c1)[nH]c(=S)n2CC	7.9µM*	3%	-27%	56µM*	-2%
O=C1CCSc2ccc(C(=O)NO)cc2N1	/	/	40µM*	/	/
O=C(NCc1cccn1Cc1ccccc1)NC12CC3CC(CC(C3)C1)C2	/	/	-27%	/	/
O=S(=O)(N/N=C/c1ccc(Cl)cc1)c1ccc(Cc2ncc(C(F)(F)F)cc2Cl)s1	28µM*	-6%	13%	17%	-3%
O=C1c2ccccc2CN1C1CCN(Cc2cccc3ccccc23)CC1	/	/	50µM*	/	/
COc1ccccc1-c1cc(C(=O)Nc2cc(C)n(Cc3ccc(Cl)cc3)n2)no1	16%[12.7 µM]	-7%	16%	40µM*	5%
CN1C(=O)CC[C@]2(C(=O)NCc3ccc(Cl)cc3)CCCC[C@@H]12	/	/	41%	/	/
CCC1=NN(S(=O)(=O)c2ccc(C)cc2)C(O)(C(F)(F)F)C1 (stereo not drawn)	40µM*	-1%	-21%	16%	12%
Cc1ccc(C(=O)N/C(=C\c2ccc(-c3ccc(Cl)cc3Cl)o2)C(=O)NC(C)(C)C)cc1	/	/	0%	/	/
CC[n+]1c(C)ccc2cc(C)ccc21	/	/	5.6µM*	/	/
CC(OC(=O)c1nn(C)c(=O)c2ccccc12)C(N)=O (stereo not drawn)	/	/	32%	/	/
Brc1cc2c(cc1Br)OCCOCCOCCOCCO2	24%	-6%	2%	8%	28µM*
CCOC(=O)C1=C(c2cccc(Oc3ccccc3)c2)NC(=S)NC1C (stereo not drawn)	-27%[59 µM]	-5%	?	0%	4%
COc1ccc(/C=C2\CCCc3c2nc2ccccc2c3C(=O)O)cc1OC	28µM*	/	/	35µM*	/
Cc1[nH]c2ccc(C(=O)N3CCC(C(=O)NCC(C)(C)CN(C)C)CC3)cc2c1C	/	/	-28%	/	/
O=C1CN(C(=O)Cn2cnc3c(Cl)cc(Cl)cc3c2=O)c2ccccc2N1	/	/	-3%	/	/
CC1CN(C(=O)COC(=O)/C=C/c2ccccc2)CC(C)O1 (stereo not drawn)	/	-2%	7%	/	/
O=C(Nc1ccc(Cl)cc1)C1Sc2nnc(-c3ccccc3)n2NC12CCCCC2 (stereo not drawn)	/	/	46%	/	/
C/C(Cl)=C/Cn1c(SCC(C)C)nc2c1c(=O)[nH]c(=O)n2C	50µM*	-6%	20%	-15%	7%
COc1ccc(NC(=S)NC(=O)c2cccnc2)cc1	14%	3%	10%	-2%	-7%
CCCC(C)C(=O)Nc1ccc(S(=O)(=O)N2CCCC2)cc1 (stereo not drawn)	71µM*	-1%	0%	3%	-16%
